# NS1 inh = qHTS Assay for Inhibitors of Influenza NS1 Protein Function; 270,000 tested, 0.4% active; Potency, µM (series often up to 46.1 µM); further: actives are rising curves; nearly all actives have a fitted effect of over 50% in size
#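 Recovery from NS1-induced slow growth read by OD600 in budding yeast switched to galactose assay medium (pH 6.0, -URA) at 1:100 dilution. Compound 23 nl per well; the matching strain lacking NS1 serves as control.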
# SARS PLP yeast = qHTS of Yeast-based Assay for SARS-CoV PLP. S. cerevisiae expressing SARS-CoV PLpro, growth rescue. Potency, µM (doses to about 32.9 µM), usual class: activators. 330,000 tested, 0.19% active. AID 485353, 2010; further: nearly all actives have a fitted effect of over 55% in size
# Pf growth 48h = Primary qHTS for delayed death inhibitors of the malarial parasite plastid, 48 hour incubation | P. falciparum luciferase growth in erythrocytes, 48 h | Potency, µM (top dose mostly 28.7 µM), usual class: inhibitors | 310,000 tested, 5.9% active; active means well fitted inhibition curve with a large enough effect; inconclusive means small, poorly fitted or top-dose-only effect, or another doubt; inactive means no such curve, though single readings can be large or run the other way
#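 Growth was read as firefly luciferase luminescence after a 48 h, 37 C, 5% CO2 exposure of compounds to reporter-bearing P. falciparum cultures (0.1% parasitemia, 2% hematocrit final) in Albumax-supplemented RPMI 1640.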
# Pf growth 96h = Primary qHTS for delayed death inhibitors of the malarial parasite plastid, 96 hour incubation | P. falciparum luciferase reporter growth, 96 h | Potency, µM (highest dose often 28.7 µM), actives largely listed as inhibitors | 320,000 tested, 6.9% active; active means well fitted inhibition curve with a large enough effect; inconclusive means small, poorly fitted or top-dose-only effect, or another doubt; inactive means no such curve, though single readings can be large or run the other way
#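 Erythrocytes infected with luciferase-expressing P. falciparum were dispensed at 2% hematocrit and 0.05% parasitemia (final), then incubated with compounds 96 hours at 37 C in 5% CO2. Luminescence after detection reagent addition reported growth.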
# Numbers stand for hits; – = inactive; ? = inconclusive; · = no result given; ! = a repeat was not active; [ ] = remark or other dose. This is a sample that favours compounds with a hit; in the whole collection about 10% have one here. Unless noted, the call rests on the fitted dose curve.
SMILES,NS1 inh,SARS PLP yeast,Pf growth 48h,Pf growth 96h
O=c1nc2n(c3ccc(Br)cc13)CCS2,–,–,–,–
O=c1cc(N2CCCCC2)c(-c2ccccc2)nn1Cc1ccc(Cl)cc1Cl,–,–,2.1µM,?
COc1ccc(Cl)cc1NC(=O)CN(C)C(=O)c1cc2c(F)cccc2s1,·,–,7.4µM,?
O=C(Nc1cccc(-c2nnc(-c3ccco3)o2)c1)C(c1ccccc1)c1ccccc1,–,–,·,5.2µM
CCCC(=O)NC(Nc1cc(C(F)(F)F)ccc1Cl)C(Cl)(Cl)Cl (stereo unspecified),–,–,12µM,?
CCN(CC)CCN1C(=O)C(=O)/C(=C(/O)c2ccc(S(=O)(=O)N3CCOCC3)cc2)C1c1ccc(Cl)cc1 (stereo unspecified),–,–,–,–
Cc1cc(C)c2c(=O)[nH]c(SCc3ccccc3)nc2n1,–,–,–,?
CCOC(=O)c1ccc(NC(=O)C(=O)NCC2(c3ccc(OC)cc3)CCOCC2)cc1,–,–,?,?
Cc1nn(C(C)C(=O)Nc2ccccc2Cl)c(=O)c2nn(-c3ccccc3)c(C)c12 (stereo unspecified),–,–,–,12µM
Cc1ccc(C)c(S(=O)(=O)N2CCC(c3nc4c(nnn4Cc4ccc5c(c4)OCCO5)c(=O)[nH]3)CC2)c1,–,–,?,–
CCCCN(C(=O)c1ccc(C#N)cc1)c1c(N)n(CCC)c(=O)[nH]c1=O,–,–,–,–
COc1ccc(CNC(=O)COC(=O)[C@H](Cc2ccccc2)NC(=O)c2cccs2)cc1,·,–,·,·
CC(C)n1cc(CN2CCC(Oc3ccc(C(=O)N4CCCC4)cc3)CC2)cn1,–,–,–,–
O=C(Nc1ccc2nc(-c3cccs3)[nH]c2c1)c1cccs1,–,–,–,·
COc1cccc(NC(=O)CCCN2C(=O)C3CC=CCC3C2=O)c1 (stereo unspecified),–,–,–,–
Oc1c(C(c2ccco2)N2CCN(C(c3ccccc3)c3ccccc3)CC2)sc2ncnn12 (stereo unspecified),–,–,·,4.1µM
COc1ccc(CC(=O)O/N=C(\N)Cc2cccc3ccccc23)cc1OC,–,–,10.4µM,–
CCn1cc(CN2CCC(n3nccc3NC(=O)c3ccccc3C)CC2)cn1,–,–,–,?
COc1ccc(C(=O)NCCNc2ccc([N+](=O)[O-])cc2)cc1OC,–,–,–,5.22µM
Cc1ccc(N2C(=O)c3ccccc3C2Nc2ccccc2)nc1 (stereo unspecified),–,–,·,10µM
COC(=O)[C@]1(C)N[C@H](c2ccc(SC3CCCCC3)cc2)[C@@H]2C(=O)N(C)C(=O)[C@@H]21,·,–,?,?
CCN1C(=O)[C@H]2[C@@H](c3ccc(-c4ccc5c(c4)OCO5)cc3)N3CCC[C@@]3(C(=O)OC)[C@H]2C1=O,·,–,?,–
Cc1cc(NC(=O)CSc2nc3ccsc3c(=O)n2CCCCC(=O)O)no1,–,–,–,4.7µM
CCSC1=C(C#N)C(c2cccc(Br)c2)CC(=O)N1 (stereo unspecified),–,–,6.57µM,–
CCOc1ccc(NC(=O)CN(C)C(=O)CCC2CCCCC2)cc1OCC,·,–,?,14.7µM
SMILES,NS1 inh,SARS PLP yeast,Pf growth 48h,Pf growth 96h
CSc1ccc(CN2CCN(CCC(C)C)C(CCO)C2)cc1 (stereo unspecified),–,–,?,–
O=C(CCSCCc1ccccn1)Nc1ccc(Cc2ccncc2)cc1,·,–,?,11.7µM
CCN1C(=NCc2cc(OC)c(OC)c(OC)c2)N[C@@H](c2cccc(C(F)(F)F)c2)C(C(=O)OC)=C1C,–,–,?,2.6µM
COc1cc(CNCCN2CCOCC2)ccc1OCc1ccccc1Cl,–,–,?,12µM
COc1ccc(/C=C2\SC(=O)N(CCNC(=O)Cc3coc4cc(C)ccc34)C2=O)cc1OC,?,–,?,7.4µM
CC(=O)N1c2ccc(S(=O)(=O)N3CCCC3C(=O)Nc3ccc(C)cc3)cc2CC1C (stereo unspecified),–,–,–,?
COc1ccc(CNn2c(-c3cccc(C)c3)nc3ccccc3c2=O)cc1OC,–,–,·,12µM
CCC1CCCCN1CC(=O)c1c(C)[nH]c2cc(C)ccc12 (stereo unspecified),–,–,–,–
COc1ccc(/C=N/NS(=O)(=O)c2ccc(C)cc2)cc1,–,–,–,3.3µM
O=C(NCc1ccc(F)cc1)c1cc(C(=O)C2CC2)c[nH]1,–,–,–,–
CCn1nc(C)c(/C=C2\CCCC3=C2OC(N)=C(C#N)C3c2c(C)nn(CC)c2C)c1C (stereo unspecified),–,–,10.4µM,–
OCCN1CCN(CC(O)COc2ccc(C34CC5CC(CC(C5)C3)C4)cc2)CC1 (stereo unspecified),–,–,?,12µM
c1cncc(Nc2nc(-c3cccs3)cs2)c1,–,–,–,2.9µM
Cc1cccc(NC(=S)NC2CCCC2)n1,–,–,–,–
CCN(CC)S(=O)(=O)c1ccc(-c2nnc(SCC(=O)N3CCOCC3)o2)cc1,–,–,?,8.3µM
CNC(=S)N(Cc1cccs1)Cc1cc2ccc(OC)cc2[nH]c1=O,–,–,?,?
CCN1CCCC1CNCC(O)COc1ccc(C(C)(C)C)cc1C (stereo unspecified),·,–,10µM,12µM
COc1ccccc1-c1cn[nH]c1-c1ccc(OCc2ccccc2)cc1O,–,–,6.57µM,3.7µM
Cc1oc(-c2cccc(F)c2)nc1CN(Cc1ccccc1)C[C@@H]1CCC(=O)N1,–,–,?,8.3µM
N#CC1=C(S)N=C(N)C(c2nc(-c3ccccc3)cs2)C12CCCC2 (stereo unspecified),–,–,?,·
Cc1ccc(S(=O)(=O)c2cc3c(=O)n4ccccc4nc3n(C3CCCC3)c2=N)cc1,–,–,5.22µM,–
COc1ccc2nc(SCC(=O)NCc3ccc(OC)c(OC)c3)[nH]c2c1,–,–,–,–
CCOC(=O)c1c(C)n(C)c2ccc(OCC(O)CN3CCN(C)CC3)cc12 (stereo unspecified),–,–,·,–
COCCn1c(C)cc(C(=O)COc2ccc(N(C)S(=O)(=O)c3ccc(C)cc3)cc2)c1C,·,–,9.3µM,?
CCN(C(=O)C(C)N1C(=O)/C(=C/c2ccco2)SC1=S)C1CCS(=O)(=O)C1 (stereo unspecified),–,–,?,?
SMILES,NS1 inh,SARS PLP yeast,Pf growth 48h,Pf growth 96h
Cc1cc(OCC(O)CN(C)C(=O)C(C)Oc2ccccc2)ccc1Cl (stereo unspecified),–,–,–,–
COc1ccc(/C=N/NC(=O)c2ccc(COc3cccc4cccnc34)cc2)cc1O,–,–,?,?
Cc1ccc(S(=O)(=O)N2CCN(c3ccccc3)CC2)cc1C(N)=O,·,–,–[5.75 µM],13µM
O=C(CCCn1nnnc1CN1CCOCC1)N1CCC(c2ccc(F)cc2)C1 (stereo unspecified),–,–,–,7.4µM
O=C(NC1CCCCC1)C(c1ccc(O)cc1)N(CC1CCCO1)C(=O)C1COc2ccccc2O1 (stereo unspecified),–,–,·,7.38µM
COC(=O)[C@]1(CC(C)C)N[C@H](c2ccc(-c3cccc(Cl)c3)cc2)[C@@H]2C(=O)N(C)C(=O)[C@@H]21,·,–,2.6µM,1.3µM
O=C(Nc1nccs1)c1cccc(NC(=O)C2CC2)c1,–,–,–,13µM
CC(NC(=O)c1ccccc1OC(F)F)c1ccc(-n2ccnc2)cc1 (stereo unspecified),–,–,?,11.7µM
Cc1cnccc1CN(C)Cc1cn(C)nc1-c1cccc(Cl)c1,–,–,?,–
CCOc1ccc(NC(=O)CN(C)C(=O)c2ccc(=O)[nH]c2)cc1OCC,–,–,–,–
COc1cc(/C=C2/SC(=S)NC2=O)ccc1OS(=O)(=O)c1ccc(C)cc1,–,–,–,12µM
CCO[C@@H]1OC(C(=O)N2CCN(Cc3ccccc3)CC2)=C[C@H](c2csc3ccccc23)[C@H]1CCCO,–,–,?,6.57µM
C/C(=N\NC(=O)c1nnn(-c2nonc2N)c1CN1CCCCC1)c1ccccc1O,–,–,?,–
Cc1c(Cl)cccc1NC(=S)NCCc1ccc(Cl)cc1,–,–,?,?
C=CCN1C(=O)C(CC(C)C)NC1=S (stereo unspecified),·,·,–,0.54µM!
Cc1ccc(N2CC(C(=O)O)CC2=O)cc1 (stereo unspecified),–,–,–,–
C#CCOCCOCCOCCNc1nc(N2CCOCC2)nc(N2CCN(C(=O)Cn3cc(CC(C)O)nn3)CC2)n1 (stereo unspecified),–,–,–,?
CCOC(=O)/C=C/C(=O)Nc1ccccc1-c1ccccc1NC(=O)/C=C/C(=O)OCC,–,–,4.7µM,?

# Compound activity deposited in PubChem BioAssay by National Center for Advancing Translational Sciences (NCATS).
